# Source: PubChem BioAssay AID720533 (National Center for Advancing Translational Sciences (NCATS), 2013)
# In all, about 18,000 compounds went through this assay and about 750 (4.2%) were called active. Where a call stands in place of a potency, no number is given. About 13% were inconclusive and are not listed. Many of the other results were omitted from the sample, so actives are more common in it than they were. A number with no mark means an inactive call. The call rests on the fitted dose curve; tested in HEK293 cells.
# Assay: qHTS for Inhibitors of binding or entry into cells for Lassa Virus
# Details: Lassa virus pseudotyped entry inhibition, cell-based qHTS; series mostly up to 49.2 µM
# Potency means the concentration at half of the fitted maximal effect.
Compound,"activity change, negative = inhibition",Potency
CC(C)NC[C@H](O)c1ccc2ccccc2c1,inactive,
CCCCC/C=C\C[C@H](O)/C=C/C=C/C=C/[C@@H](O)CCCC(=O)O,inactive,
CC(C)[C@@H](CC(=O)N[C@@H]1CCNC[C@H]1C(=O)N[C@H](CC(=O)N[C@@H](CCC(=O)O)CC(=O)O)Cc1ccccc1)NC(=O)C[C@H](CO)NC(=O)[C@@H]1CNCC[C@H]1N,inactive,
COc1ccc(Nc2ncnc3ccc(OC)cc23)cc1,inactive,
COc1ccc([C@@H](NC(=O)C(F)(F)F)C2CCCC=C2c2ccccc2)cc1OC (stereo not given in full),-11.1% [at 8.59 µM],
CC(=O)Oc1c2c(c3c(c1CC=C(C)C)O[C@@]14C(=CC5CC1C(C)(C)OC4(C/C=C(\C)C(=O)O)C5=O)C3=O)OC(C)(CCC=C(C)C)C=C2 (stereo not given in full),,6.31 µM (active)
CC[C@H](C)[C@H](NC(=O)[C@H](CCCNC(=N)N)NC(=O)[C@H](CCCNC(=N)N)NC(=O)[C@H](CC(C)C)NC(=O)[C@H](Cc1ccccc1)NC(=O)CNC(=O)CNC(=O)[C@@H](N)Cc1ccc(O)cc1)C(=O)N[C@@H](CCCNC(=N)N)C(=O)N1CCC[C@H]1C(=O)N[C@@H](CCCCN)C(=O)N[C@@H](CC(C)C)C(=O)N[C@@H](CCCCN)C(=O)N[C@@H](Cc1c[nH]c2ccccc12)C(=O)N[C@@H](CC(=O)O)C(=O)N[C@@H](CC(N)=O)C(=O)N[C@@H](CCC(N)=O)C(=O)O,inactive,
COc1ccc(C2=C(N3CCc4ccccc43)C(=O)NC2=O)cc1,inactive,
O=C(O)C1=CCCN(CCON=C(c2ccccc2)c2ccccc2)C1,inactive,
CCOC(=O)C1=NO[C@@]2(C=C(Br)C(=O)[C@H]3O[C@H]32)C1,inactive,
CCS(=O)(=O)N(C)[C@@H]1c2cc(C#N)ccc2OC(C)(C)[C@H]1O,inactive,
c1ccc2c(c1)[I+]c1ccccc1-2,,0.891 µM (active)
CC(=O)Oc1ccccc1C(=O)Nc1ncc([N+](=O)[O-])s1,,7.94 µM (active)
CCC1(C2CCN(Cc3cccnc3)CC2)NC(=O)N(CC2COc3ccccc3O2)C1=O (stereo not given),inactive,
Cc1csc(-c2coc3cc(O[C@@H]4O[C@H](CO)[C@@H](O)[C@@H](O)[C@H]4O)ccc3c2=O)n1,inactive,
CC(=O)c1c(O)c(C)c(O)c(Cc2c(O)c3c(c(C(=O)/C=C/c4ccccc4)c2O)OC(C)(C)C=C3)c1O,inactive,
O=C(OCc1ccccc1)c1ccc(O)cc1,inactive,
N#Cc1c(Cl)c(Cl)c(Cl)c(C#N)c1Cl,,2.24 µM (active)
Nc1nc2c(nc(Cl)n2C2OC(CO)C(O)C2O)c(=O)[nH]1 (stereo not given),inactive,
COCC(=O)Nc1cc(C(=O)N2CCCC(c3ccccc3)CC2)c2c(c1)nc(-c1ccncc1)n2C (stereo not given),inactive,
CCc1cc2c(nc1CC)CCN(CCC(C)=NOC[C@@H](O)COCc1ccco1)C2,3.34% [at 8.59 µM],
NC(=O)C(=O)N/N=C/c1ccc([N+](=O)[O-])o1,inactive,
CC(O)[C@@H](N)C(=O)O (stereo not given in full),inactive,
C=O,inactive,
Cc1c2ccc(N(C)c3ccnc(Nc4cccc(S(N)(=O)=O)c4)n3)cc2nn1C,inactive,

Compound,"activity change, negative = inhibition",Potency
O=Cc1c(Cl)cccc1Cl,inactive,
COc1cccc([C@@H]2Oc3ccc(Br)cc3C(=O)[C@H]2OC(=O)NCc2ccc3c(c2)OCO3)c1,inactive,
CC(C)[C@@H](CO[Si](C)(C)C(C)(C)C)N1C[C@@H](N2CCCC2)CS1(=O)=O,inactive,
O=C(NCc1ccco1)O[C@@H]1C(=O)c2cc(Br)ccc2O[C@H]1c1ccc2c(c1)OCO2,inactive,
CCN(CC)CCCC(C)Nc1ccnc2cc(Cl)ccc12 (stereo not given),inactive,
CN1CCC[C@@H]1CCO[C@](C)(c1ccccc1)c1ccc(Cl)cc1,inactive,
C=CC1=C2C=C(C3CC3)N(CC(C)C)C=C2C(=O)C(C)(OC(=O)c2ccco2)C1=O (stereo not given),-4.02% [at 8.59 µM],
COCOc1cc(OC)ccc1C(=O)/C=C/c1ccc([N+](=O)[O-])cc1,inactive,
COc1ccc(O[C@H]2C=C[C@@H](c3ccccc3)O[C@H]2CON=C[C@@H](C)[C@H](OCc2ccccc2)C(C)C)cc1,-25.5% [at 8.59 µM],
CC1C(=O)N(Cc2cn(Cc3ccco3)nn2)CCS(=O)(=O)N1Cc1ccc(-c2cccc(CO)c2)cc1 (stereo not given),inactive,
COc1cc(=O)n2c(c1C(=O)NC(C)c1ccco1)CCN(C(=O)c1cn3ccc(C)cc3n1)CC2 (stereo not given),inactive,
C=CCC(C)(O)c1ccco1 (stereo not given),inactive,
Oc1c(Cl)cc(Cl)c(Cl)c1Cc1c(O)c(Cl)cc(Cl)c1Cl,,6.31 µM (active)
C#CCN([C@@H](C)C(=O)OCC)S(=O)(=O)c1ccc(Br)cc1F,inactive,
CC(=O)OCC(COC(C)=O)OC(C)=O,inactive,
O[C@H]1CN(CC2CCCCC2)[C@@H](c2ccccc2)C[C@H]1n1cc(-c2ccc(F)cc2)nn1,inactive,
CN(C)CCc1c[nH]c2ccc(Cn3cncn3)cc12,inactive,
CC(=O)OC[C@H]1O[C@H](C#CCCCc2ccccc2)C=C[C@H]1OC(C)=O,-26.7% [at 8.59 µM],
CCOC(=O)CN1C(=O)NC(CCc2ccccc2)C(C(C)=O)=C1C (stereo not given),-20.9% [at 8.59 µM],
Brc1ccc(C2=NCCC(c3ccccc3)O2)cc1 (stereo not given),inactive,
O=C(/C=C/c1cccc(F)c1)NC1CC1,inactive,
Cc1ccc(-c2cc(=O)c3ccc(Cl)cc3[nH]2)cc1,inactive,
COc1ccc(CN(C)CCn2cc(C(=O)N3CCSCC3)nn2)cc1C,inactive,
COC(=O)c1ccccc1-c1cc(C)cc2c1OC(CNC(=O)C1CCOC1)C2 (stereo not given),inactive,
C#C[C@]1(O)CC[C@H]2[C@@H]3CCC4=CC(=O)CC[C@@H]4[C@H]3CC[C@@]21CC,inactive,
